In PubChem BioAssay:
Calls of active or inactive are those of the source.

What was measured:
[1] = optical density shifts of acrAB sulA E. coli – strain DRC41, OD650, 48 h, E. coli filamentation inducer project, primary screen (AID 1152); details: higher = more signal, called active from +8 up or from −8 down;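 further: E. coli MC1000 strain DRC41 lacking acrAB efflux pump and sulA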
[2] = probe aLefty1 binding on compound microarray – biochemical, small-molecule microarray, 635/667 nm fluorescence, primary screen (AID 1153); details: higher = more signal;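 further: score merges spot fluorescence with signal-to-noise ratio from the scanned slide images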
[3] = plasmodial surface anion channel blockers, osmotic lysis – cell-based, P. falciparum Indochina, OD700, 1 h, primary screen (AID 1154); details: P. falciparum Indochina infected RBC osmotic lysis, higher = more signal, called active from +8 up or from −8 down
[4] = plasmodial surface anion channel blockers, osmotic lysis – cell-based, P. falciparum Indochina, OD700, 2 h, primary screen (AID 1155);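 further: lysis reports solute entry through the parasite surface anion channel PSAC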; details: P. falciparum Indochina infected erythrocytes, higher = more signal, called active from +8 up or from −8 down
[5] = changes in parasitized red cell lysis, either direction – P. falciparum Indochina, OD700, 3 h, PSAC antagonist project, primary screen (AID 1156); details: P. falciparum-infected erythrocytes, osmotic lysis, higher = more signal, called active from +8 up or from −8 down
[6] = plasmodial surface anion channel blockers, osmotic lysis – cell-based, P. falciparum Indochina, OD700, 18 h, primary screen (AID 1157); details: P. falciparum Indochina infected erythrocytes, osmotic lysis OD700, 18 h; higher = more signal, called active from +8 up or from −8 down
[7] = S6 kinase pathway phospho-S6 level changes – cell-based, A549, cytoblot, luminescence, serum-stimulated, primary screen (AID 1158); details: 5 h, higher = more signal;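 further: serum-stimulated A549 lung adenocarcinoma cells; signal is phosphorylated S6 detected by cytoblot immunostaining with HRP secondary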
[8] = molecular target: NADPH oxidase 2 (Homo sapiens) (UniProt P04839); assay: compounds shifting NOX2 Amplex Red fluorescence – cell-based, HEK293-NOX2, PMA-stimulated, NOX inhibitor project, primary screen (AID 1159); details: 45 min, higher = more signal, called active from +8 up or from −8 down; further: test concentration not given here
[9] = molecular target: NADPH oxidase 4 (Homo sapiens) (UniProt Q9NPH5); assay: compounds shifting NOX4 Amplex Red fluorescence – cell-based, HEK293-NOX4, tetracycline-induced, NOX inhibitor project, primary screen (AID 1160); details: HEK293-NOX4, Amplex Red H2O2 fluorescence, 45 min; higher = more signal, called active from +8 up or from −8 down
[10] = molecular target: NADPH oxidase 5 (Homo sapiens) (UniProt Q96PH1); assay: compounds shifting NOX5 Amplex Red fluorescence – cell-based, HEK293-NOX5, NOX inhibitor project, primary screen (AID 1161); details: HEK293-NOX5, ionomycin, 45 min, higher = more signal
[11] = compound effects on lung adenocarcinoma cell viability – A549, calcein-AM fluorescence, 48 h, basal, profiling panel (AID 1162); details: higher = more signal; further: test concentration not given here
[12] = compound effects on differentiated 3T3-L1 adipocyte viability – cell-based, 3T3-L1 adipocytes, calcein-AM fluorescence, 48 h, basal, profiling panel (AID 1163); details: 3T3-L1 adipocytes viability, higher = more signal; further: test concentration not given here
[13] = compound effects on hepatocellular carcinoma cell viability – HepG2, calcein-AM fluorescence, 48 h, basal, profiling panel (AID 1164); details: higher = more signal; further: test concentration not given here
[14] = compound effects on multiple myeloma cell viability – MM1S, calcein-AM fluorescence, 48 h, basal, profiling panel (AID 1165); details: higher = more signal;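 further: viability of MM1S multiple myeloma cells under basal unstimulated conditions; test concentration not given here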
[15] = calcein-AM signal in unstimulated myeloma cells – cell-based, calcein-AM fluorescence, 48 h, PK04 Diversity Set, profiling panel (AID 1166); details: RPMI8226 myeloma viability, higher = more signal;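 further: cells grown under basal conditions without added stimulus; test concentration not given here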
[16] = JC-1 mitochondrial signal, unstimulated HepG2 cells – cell-based, JC-1 fluorescence, 24 h, 100 nL compound, profiling panel (AID 1167); details: HepG2 mitochondrial potential, higher = more signal; further: test concentration not given here
[17] = JC-1 mitochondrial signal, unstimulated adipocytes – cell-based, JC-1 fluorescence, 3T3-L1 adipocytes, 24 h, 100 nL compound, profiling panel (AID 1168); details: JC-1 mitochondrial fluorescence, higher = more signal, called active from +8 up or from −8 down; further: test concentration not given here
[18] = JC-1 mitochondrial signal, unstimulated myeloma cells – cell-based, JC-1 fluorescence, RPMI8226, 24 h, 100 nL compound, profiling panel (AID 1169); details: JC-1 mitochondrial potential fluorescence, higher = more signal; further: test concentration not given here
[19] = JC-1 mitochondrial signal, unstimulated MM1S myeloma – cell-based, JC-1 fluorescence, 24 h, 100 nL compound, profiling panel (AID 1170); details: MM1S mitochondrial potential, higher = more signal; further: test concentration not given here
[20] = resazurin metabolic signal in A549 cells – cell-based, resazurin fluorescence, 24 h, PK04 Diversity Set, profiling panel (AID 1171); details: A549 viability, higher = more signal, called active from +8 up or from −8 down; further: test concentration not given here

Chain of NADPH oxidase 2 (Homo sapiens) (P04839 whole entry, looked up): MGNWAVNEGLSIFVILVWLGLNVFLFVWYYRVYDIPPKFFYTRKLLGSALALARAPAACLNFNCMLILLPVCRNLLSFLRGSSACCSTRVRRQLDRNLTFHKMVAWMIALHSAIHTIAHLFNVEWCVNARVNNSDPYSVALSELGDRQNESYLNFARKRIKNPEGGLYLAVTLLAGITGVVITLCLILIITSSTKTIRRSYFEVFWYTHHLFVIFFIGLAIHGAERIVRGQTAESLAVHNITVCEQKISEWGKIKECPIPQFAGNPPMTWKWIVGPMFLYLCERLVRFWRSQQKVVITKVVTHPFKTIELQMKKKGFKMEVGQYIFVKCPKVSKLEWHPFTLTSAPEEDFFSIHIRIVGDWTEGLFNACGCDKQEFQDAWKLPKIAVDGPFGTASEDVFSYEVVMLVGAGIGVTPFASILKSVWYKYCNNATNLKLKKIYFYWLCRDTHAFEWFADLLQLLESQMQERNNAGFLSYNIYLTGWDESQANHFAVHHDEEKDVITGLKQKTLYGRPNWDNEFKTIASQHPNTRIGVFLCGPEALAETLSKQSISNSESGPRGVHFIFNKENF
Chain of NADPH oxidase 5 (Homo sapiens) (Q96PH1 whole entry, looked up): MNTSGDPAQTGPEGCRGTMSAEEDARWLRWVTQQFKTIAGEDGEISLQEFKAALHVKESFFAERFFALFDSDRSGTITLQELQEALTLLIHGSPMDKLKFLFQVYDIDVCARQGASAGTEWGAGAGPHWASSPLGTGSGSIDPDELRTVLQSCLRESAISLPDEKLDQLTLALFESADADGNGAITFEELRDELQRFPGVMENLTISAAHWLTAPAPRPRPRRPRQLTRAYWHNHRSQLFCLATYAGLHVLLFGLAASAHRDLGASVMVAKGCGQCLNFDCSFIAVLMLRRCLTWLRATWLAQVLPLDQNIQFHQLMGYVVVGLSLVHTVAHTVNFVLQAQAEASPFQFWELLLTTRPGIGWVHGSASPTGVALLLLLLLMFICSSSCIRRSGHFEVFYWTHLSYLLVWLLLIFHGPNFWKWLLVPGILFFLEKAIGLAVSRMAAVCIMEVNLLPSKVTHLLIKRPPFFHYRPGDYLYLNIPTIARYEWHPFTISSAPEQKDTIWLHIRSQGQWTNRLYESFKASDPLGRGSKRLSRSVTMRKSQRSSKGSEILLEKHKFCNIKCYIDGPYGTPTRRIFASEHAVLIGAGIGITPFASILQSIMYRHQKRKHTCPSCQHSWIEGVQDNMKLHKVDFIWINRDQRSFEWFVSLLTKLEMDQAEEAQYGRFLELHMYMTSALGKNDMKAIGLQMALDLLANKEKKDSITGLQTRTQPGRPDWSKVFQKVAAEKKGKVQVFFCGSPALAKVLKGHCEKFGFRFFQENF
Chain of NADPH oxidase 4 (Homo sapiens) (Q9NPH5 whole entry, looked up): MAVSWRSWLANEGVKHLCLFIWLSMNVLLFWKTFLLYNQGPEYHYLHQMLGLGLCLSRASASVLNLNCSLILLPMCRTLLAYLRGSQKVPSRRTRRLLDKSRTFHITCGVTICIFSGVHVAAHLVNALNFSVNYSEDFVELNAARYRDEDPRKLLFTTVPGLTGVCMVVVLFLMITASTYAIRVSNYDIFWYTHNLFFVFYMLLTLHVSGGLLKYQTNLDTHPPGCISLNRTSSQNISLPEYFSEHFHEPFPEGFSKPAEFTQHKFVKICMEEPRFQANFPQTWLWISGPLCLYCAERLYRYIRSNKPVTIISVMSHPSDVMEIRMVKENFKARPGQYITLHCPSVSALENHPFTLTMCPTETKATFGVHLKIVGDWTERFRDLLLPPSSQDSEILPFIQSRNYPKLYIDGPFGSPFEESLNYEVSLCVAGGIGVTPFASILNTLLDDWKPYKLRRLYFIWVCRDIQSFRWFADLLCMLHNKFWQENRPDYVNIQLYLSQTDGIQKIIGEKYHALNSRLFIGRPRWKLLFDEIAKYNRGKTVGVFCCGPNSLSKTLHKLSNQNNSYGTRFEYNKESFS

Row | SMILES | z-score [1] | composite z-score [2] | z-score [3] | z-score [4] | z-score [5] | z-score [6] | z-score [7] | z-score [8] | z-score [9] | z-score [10] | z-score [11] | z-score [12] | z-score [13] | z-score [14] | z-score [15] | z-score [16] | z-score [17] | z-score [18] | z-score [19] | z-score [20]
1 | CCCCCCCCCCC(O)C1C=CC2C(=O)N(c3ccccc3)C(=O)C2N1Nc1ccc([N+](=O)[O-])cc1 (stereo not given) | -1.14 (inactive) | 0.315 | 5.24 (inactive) | 2.56 (inactive) | -1.8 (inactive) | 2.11 (inactive) | -0.235 | 0.309 (inactive) | -0.243 (inactive) | 0.627 | -2.28 | -0.581 | -1.82 | -3.31 | -4.22 | -2.87 | 0.656 (inactive) | -1.13 | -1.66 | 0.381 (inactive)
2 | C/C=C/[C@H](CCn1cc([C@H](O)c2ccccc2)nn1)[Si](C)(C)c1ccc(OC)cc1 | -0.356 (inactive) | 0.0038 | 5.6 (inactive) | 0.755 (inactive) | 0.39 (inactive) | 0.13 (inactive) | 0.293 | 0.576 (inactive) | -0.0887 (inactive) | -2.11 | -0.0186 | -0.358 | -0.689 | -1.58 | -1.43 | -1.4 | 0.644 (inactive) | -0.569 | -0.629 | 0.22 (inactive)
3 | CCCNC(=O)[C@@]1(C)c2ccccc2C(=O)N(Cc2cc(F)cc(C(F)(F)F)c2)[C@H]1c1ccc(CO)cc1 | 0.119 (inactive) | -0.252 | 7.04 (inactive) | 0.576 (inactive) | 1.03 (inactive) | 0.644 (inactive) | 0.324 | -1.29 (inactive) | -1.51 (inactive) | -2.07 | -0.575 | 0.237 | -0.14 | -0.0049 | 1.18 | 2.08 | 0.224 (inactive) | 0.795 | -0.749 | 1.79 (inactive)
4 | Oc1ccc2cc[n+](Cc3cccc(OC(F)(F)F)c3)cc2c1 | 0.444 (inactive) | -0.606 | 0.0313 (inactive) | -0.0655 (inactive) | 0.621 (inactive) | -0.236 (inactive) | -0.522 | -1.93 (inactive) | -0.554 (inactive) | -0.3 | 0.609 | 0.128 | 0.577 | 0.683 | -0.592 | 0.303 | 0.339 (inactive) | 0.593 | -0.862 | -1.81 (inactive)
5 | COc1ccc([Si](C)(C)[C@H]2[C@H](CC(=O)N3CCC[C@H]3CO)O[C@@]3(C(=O)N(c4ccccc4)c4ccccc43)[C@@H]2C)cc1 | 3.01 (inactive) | 0.228 | 1.84 (inactive) | -0.132 (inactive) | -0.0926 (inactive) | -0.284 (inactive) | 1.48 | 1.44 (inactive) | 1.46 (inactive) | 1.96 | 1.35 | 0.42 | 0.628 | 1.63 | 0.912 | 2.53 | -0.667 (inactive) | 0.421 | -0.947 | 1.63 (inactive)
6 | O=C1C2C=CC(C(O)c3cccc4ccccc34)N(n3cnnc3)C2C(=O)N1Cc1ccccc1 (stereo not given) | -1.53 (inactive) | 1.69 | -0.0851 (inactive) | 0.327 (inactive) | 0.282 (inactive) | 0.339 (inactive) | -0.711 | -0.154 (inactive) | 0.0285 (inactive) | -0.879 | -0.986 | -0.06 | -1.6 | -0.467 | -1.81 | -1.23 | -1.18 (inactive) | -0.0245 | -0.0153 | -0.522 (inactive)
7 | CCCC[C@@H]1C[C@H]1[C@@H](NC(=O)c1ccccc1)c1ccccc1 | -1.39 (inactive) | 1.43 | 0.713 (inactive) | 0.803 (inactive) | 0.13 (inactive) | 0.888 (inactive) | -0.943 | -0.289 (inactive) | -1.21 (inactive) | 1.98 | -1.2 | -0.902 | -1.02 | -1.43 | -1.48 | -2.36 | -1.07 (inactive) | 0.203 | -1.25 | -0.324 (inactive)
8 | CCCNC(=O)[C@@]1(C)c2ccccc2C(=O)N(Cc2ccc(OC(F)(F)F)cc2)[C@H]1c1ccc(CO)cc1 | 0.707 (inactive) | 0.15 | 7.17 (inactive) | 0.699 (inactive) | 2.41 (inactive) | 0.208 (inactive) | 0.0696 | -1.07 (inactive) | 0.332 (inactive) | 0.423 | 0.951 | -0.105 | 1.28 | 0.328 | -0.0542 | 3.34 | 0.45 (inactive) | -0.244 | -0.949 | -0.658 (inactive)
9 | COC(=O)c1c(CC[C@@H](CO)NC(=O)Nc2ncn[nH]2)oc(C(=O)Cc2ccccc2)c1C(=O)OC | -0.862 (inactive) | 0.0751 | 0.658 (inactive) | 0.22 (inactive) | -0.641 (inactive) | 0.0651 (inactive) | 0.0642 | -1.16 (inactive) | -0.331 (inactive) | -0.53 | -0.0782 | -0.927 | -0.314 | 0.226 | 0.343 | -0.808 | 0.765 (inactive) | 0.0444 | -0.286 | 0.199 (inactive)
